13 compounds from PubChem BioAssay (Tox21) can be followed below.

Assay [1] is described as follows: qHTS assay to identify small molecule antagonists of the estrogen related receptor signaling pathway with the pleiotropic PPARgamma coactivator (PGC) from Tox21 10K library - cell viability counter screen (AID 1224840; active = well fitted cell-killing curve with a large enough effect in the repeat runs, not every such curve was filed as active; note: nearly all actives have a fitted effect of over 40% in size; note: potency is the fitted concentration of half-maximal effect). The procedure, abridged: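 Seeded PGC/ERR cells (2,000/well, 6 h, 37 C/5% CO2) get compound by pin tool; 17.5 h incubation at 37 C; CellTiter-Fluor added, 30 min, fluorescence measured.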

Assay [2] is described as follows: qHTS assay to identify small molecule agonists of the estrogen related receptor signaling pathway with the pleiotropic PPARgamma coactivator (PGC) from Tox21 10K library (AID 1224842). Note: nearly all actives have a fitted effect of over 15% in size. Put shortly: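 PGC/ERR reporter cell line, 2,000 cells per well, incubated 6 h at 37 C before 23 nL compound in DMSO was added. After 18 h at 37 C, One-Glo luminescence read following 30 min at room temperature.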

Assay [3] deals with Thyrotropin receptor (Homo sapiens) (UniProt P16473). Kind of assay: qHTS assay to identify small molecule agonists of the thyroid stimulating hormone receptor (TSHR) signaling pathway (AID 1224843; calls by dose curve; note: nearly all actives have a fitted effect of over 45% in size). The procedure, abridged:
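HEK293/TSHR, 800 cells/well; cpd 30 min RT; add cAMP-d2 + anti-cAMP-cryptate, 1 h RT; fluorescence read on plate reader. 15-pt titration, n=3.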

The nature of assay [4]: qHTS assay to identify small molecule agonists of the hypoxia (HIF-1) signaling pathway - cell viability counter screen (AID 1224844; calls by dose curve; note: nearly all actives have a fitted effect of over 50% in size; note: potency is the fitted concentration of half-maximal effect). Put shortly: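 HRE-bla ME-180; 0.5% dFBS; cpd 17 h, 37C, 5% CO2; CellTiter-Glo lum., 30 min RT, post-FRET read, same wells.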
Assay [5] is described as follows: qHTS assay to identify small molecule agonists of H2AX (AID 1224845; active = well fitted activation curve with a large enough effect in the signal ratio in the repeat runs, not every such curve was filed as active; the % refers to the signal ratio; note: potency is the fitted concentration of half-maximal effect). The procedure, abridged: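 Wild-type CHO-K1 cells, plated overnight, exposed 3hr at 37C to 15 concentrations (0.76% DMSO final). Lysed, then HTRF anti-pH2AX (S139) cryptate and anti-H2AX-d2 antibodies, 24 hr room temperature; 665/620 nm emission read.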
A short description of assay [6]: qHTS assay to identify small molecule agonists of H2AX - cell viability counter screen (AID 1224847; calls by dose curve; note: nearly all actives have a fitted effect of over 30% in size; note: potency is the fitted concentration of half-maximal effect). The procedure, abridged:
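Cells plated first: CHO-K1, 1000 per well in 10% FBS medium, incubated overnight at 37C. Then 15-point compound titration added (final DMSO 0.76%) for 3 hr. Finally CellTiter-Glo added and luminescence read.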

A short description of assay [7]: qHTS assay to identify small molecule agonists of the estrogen related receptor (ERR) signaling pathway from Tox21 library (AID 1224849; calls by dose curve; note: nearly all actives have a fitted effect of over 15% in size). As to conditions: ERR reporter cell line, ONE-Glo luciferase, 18 h; at 92.4 µM (top of the series) unless noted. Put shortly:
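Tox21 compounds tested for ERR agonism in an NTP reporter cell line: 18 h treatment at 37 C, then ONE-Glo luminescence.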

A short description of assay [8]: A CellTox Green Cytotoxicity Assay to monitor cytotoxicity in HEK293 cells - 0 hour (AID 1224869). Note: nearly all actives have a fitted effect of over 50% in size. The procedure, abridged: (§1)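 Tox21 screen in HEK293: membrane-impermeant cyanine dye fluoresces on binding dead-cell DNA; compound pinned 5 h post-seeding, plates held at 37 C, signal read repeatedly through 40 h.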
Assay [9] in a line: qHTS RealTime-Glo MT Cell Viability Assay in HepG2 cells - 40 hour (AID 1224870). Note: nearly all actives have a fitted effect of over 50% in size. Note: potency is the fitted concentration of half-maximal effect. Put shortly: (§2)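 HepG2 cells (600/well) mixed with RealTime-Glo MT reagent, settled 5 h at 37 C/5% CO2 before compound addition. Nonlytic NanoLuc luminescence from viable-cell prosubstrate reduction read repeatedly during 40 h treatment at 37 C.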
Assay [10] has as its target Nuclear receptor subfamily 1 group I member 3 (Homo sapiens) (UniProt Q14994). Briefly: qHTS assay to identify small molecule antagonists of the constitutive androstane receptor (CAR) signaling pathway (AID 1224838).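 Note: HepG2 cells stably expressing hCAR with CYP2B6 luciferase reporter stimulated by CITCO; nearly all actives have a fitted effect of over 40% in size.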 Put shortly:
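Human hepatoma HepG2 cells expressing hCAR and a CYP2B6 promoter (2.2 kb) luciferase construct; compound titration (15 points) with 50 nM CITCO final, 24 h at 37 C/5% CO2; luminescence via ONE-Glo after 30 min at room temperature.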

Assay [11] shares this target. Kind of assay: qHTS assay to identify small molecule agonists of the constitutive androstane receptor (CAR) signaling pathway (AID 1224839).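 For activation: HepG2 cells stably carrying human CAR and a CYP2B6 luciferase reporter.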 Note: nearly all actives have a fitted effect of over 15% in size. Note: potency is the fitted concentration of half-maximal effect. Put shortly:
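HepG2-CYP2B6-hCAR cells, 2500/well, 4 h pre-incubation; compounds 15 conc.; PK11195 0.75 uM final; 24 h, 37 C/5% CO2; ONE-Glo luciferase read.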

Assay [12] in a line: qHTS RealTime-Glo MT Cell Viability Assay in HepG2 cells - 24 hour (AID 1224867). Note: nearly all actives have a fitted effect of over 50% in size. Note: potency is the fitted concentration of half-maximal effect. The procedure, abridged: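 Cells + NanoLuc/prosubstrate dispensed (600 cells/well) → 5 h at 37 C/5% CO2 → compounds in DMSO transferred → 40 h incubation at 37 C, luminescence read at 0, 8, 16, 24, 32, 40 h.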
Assay [13] in a line: qHTS RealTime-Glo MT Cell Viability Assay in HEK293 cells - 32 hour (AID 1224868). Note: nearly all actives have a fitted effect of over 50% in size. Note: potency is the fitted concentration of half-maximal effect. Put shortly: (§3)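 Tox21 10K qHTS, HEK293, 600 cells/well, RealTime-Glo reagent co-dispensed with cells; 5 h preincubation, compound by pintool, 37 C, luminescence at 0–40 h.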
Assay [14] is described as follows: qHTS RealTime-Glo MT Cell Viability Assay in HEK293 cells - 16 hour (AID 1224872). Note: nearly all actives have a fitted effect of over 50% in size. Note: potency is the fitted concentration of half-maximal effect. Put shortly:
as §3

Assay [15] can be described thus: qHTS RealTime-Glo MT Cell Viability Assay in HepG2 cells - 8 hour (AID 1224873). Note: nearly all actives have a fitted effect of over 55% in size. Note: potency is the fitted concentration of half-maximal effect. Put shortly: as §2
Assay [16] can be described thus: qHTS assay to identify small molecule agonists of the hypoxia (HIF-1) signaling pathway (AID 1224846; active = well fitted activation curve with a large enough effect in the signal ratio in the repeat runs, not every such curve was filed as active; the % refers to the signal ratio). Put shortly: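 Reporter induction in HRE-bla ME-180 cells is taken as agonism: cells sit 5 hrs after plating, receive compounds or DMSO only, incubate 17 hrs at 37C under 5% CO2, and are loaded with CCF4-AM for beta-lactamase FRET measurement.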
Assay [17] can be described thus: A CellTox Green Cytotoxicity Assay to monitor cytotoxicity in HEK293 cells - 40 hour (AID 1224871). Note: nearly all actives have a fitted effect of over 45% in size. Note: potency is the fitted concentration of half-maximal effect. Put shortly: as §1
The nature of assay [18]: qHTS assay to identify small molecule antagonists of the estrogen related receptor signaling pathway with the pleiotropic PPARgamma coactivator (PGC) from Tox21 10K library (AID 1224841; call rule not given here). The procedure, abridged: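 Test chemicals dissolved in DMSO were applied to pre-incubated (6 h) PGC/ERR cells at 2,000 cells/well for an 18 h, 37 C treatment; reporter luminescence was then read using One-Glo.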

The nature of assay [19]: qHTS assay to identify small molecule antagonists of the estrogen related receptor (ERR) signaling pathway from Tox21 library (AID 1224848). Note: nearly all actives have a fitted effect of over 50% in size. Note: potency is the fitted concentration of half-maximal effect. The procedure, abridged:
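Compounds dissolved in DMSO are pin-transferred onto ERR reporter cells (2,000 per well) that have settled for 6 h at 37 C. Plates then incubate 18 h at 37 C before ONE-Glo luciferase reagent and a luminescence read 30 min later.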

Values without a mark were called inactive. Results filed as inconclusive are left out. Active and inactive are the calls of the source. Unless noted, calls come from the whole dose curve; as a rule, active = well fitted curve in the direction sought with a large enough effect in the repeat runs; inconclusive = weak or mixed curves; inactive = no such curve, though single readings can be large; an effect the other way counts as inactive or inconclusive.
% is set by controls: 0 for no effect and ±100 for the full control effect.

Chain of Thyrotropin receptor (Homo sapiens) (P16473 whole entry, looked up): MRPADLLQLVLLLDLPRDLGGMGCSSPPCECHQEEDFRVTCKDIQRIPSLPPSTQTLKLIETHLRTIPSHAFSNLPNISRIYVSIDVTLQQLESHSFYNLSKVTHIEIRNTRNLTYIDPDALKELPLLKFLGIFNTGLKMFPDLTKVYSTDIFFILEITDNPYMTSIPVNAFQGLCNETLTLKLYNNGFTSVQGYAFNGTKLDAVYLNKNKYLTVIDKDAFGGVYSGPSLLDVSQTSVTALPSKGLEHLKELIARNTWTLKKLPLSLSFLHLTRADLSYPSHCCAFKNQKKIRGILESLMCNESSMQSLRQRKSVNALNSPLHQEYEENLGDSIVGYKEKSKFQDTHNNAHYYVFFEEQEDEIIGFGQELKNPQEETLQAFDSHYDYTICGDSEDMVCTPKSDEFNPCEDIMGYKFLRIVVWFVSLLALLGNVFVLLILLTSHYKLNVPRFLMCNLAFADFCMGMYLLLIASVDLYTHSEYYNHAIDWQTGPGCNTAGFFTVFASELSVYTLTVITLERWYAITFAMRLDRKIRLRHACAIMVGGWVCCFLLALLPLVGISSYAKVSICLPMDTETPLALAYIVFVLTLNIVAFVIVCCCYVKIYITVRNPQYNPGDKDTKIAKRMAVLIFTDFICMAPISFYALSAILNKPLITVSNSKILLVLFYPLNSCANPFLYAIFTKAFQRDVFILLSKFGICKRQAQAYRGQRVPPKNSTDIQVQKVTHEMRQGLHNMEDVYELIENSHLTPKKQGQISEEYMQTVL
Chain of Nuclear receptor subfamily 1 group I member 3 (Homo sapiens) (Q14994 whole entry, looked up): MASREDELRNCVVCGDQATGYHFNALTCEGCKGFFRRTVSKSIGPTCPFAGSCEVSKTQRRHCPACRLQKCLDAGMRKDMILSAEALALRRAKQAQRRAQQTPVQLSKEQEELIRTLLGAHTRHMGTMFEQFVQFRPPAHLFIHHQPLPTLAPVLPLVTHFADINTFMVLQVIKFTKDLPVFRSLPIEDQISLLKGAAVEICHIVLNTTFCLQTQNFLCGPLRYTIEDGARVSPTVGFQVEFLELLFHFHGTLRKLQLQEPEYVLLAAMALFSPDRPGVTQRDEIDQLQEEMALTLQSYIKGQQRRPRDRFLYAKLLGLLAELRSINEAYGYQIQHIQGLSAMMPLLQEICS

On to `O=C(Nc1ccccc1)c1cc(Cl)ccc1O`, for which the Potency in assay [1] is 17.2 µM (active); in assay [6] it was 25.3 µM (active); in assay [9] it was 49 µM (active). In addition, the Potency result in assay [2], in assay [3], in [4], in [5] and in assay [8] was “inactive” each time. The activity change, positive = activation in assay [7] is -16.2%.
For `Cc1cc(F)ccc1-c1cc(N2CC[C@@H](O)[C@H]2CO)ncc1N(C)C(=O)C(C)(C)c1cc(C(F)(F)F)cc(C(F)(F)F)c1`, the Potency entry in assay [10], in assay [11], in assay [3] and in assay [8] was “inactive” in each case. Besides, the Potency was 24.2 µM (active) in assay [4]; 39.5 µM (active) in [5]; 70.2 µM (active) in assay [6]; 38.3 µM (active) in assay [12]; 17.1 µM (active) in [13]; 43 µM (active) in [9]. Also, the Potency in assay [14] is 30.4 µM (active); in [15] it was 38.3 µM (active).
For `c1ccc(-c2nc3ccccc3[nH]2)cc1`, the Potency entry in [1], in assay [4], in assay [5], in [16], in assay [12] and in assay [8] was “inactive” throughout. The Potency entry in [9] and in [15] was “inactive” each time. In addition, the values for the Potency in assay [6], in assay [13] and in assay [14] were 89.8 µM (active), 34.7 µM (active) and 21.9 µM (active), respectively.
As for `Nc1ccc(Cl)c([N+](=O)[O-])c1`, the Potency result in [1], in [4], in [5], in [16], in assay [6] and in [12] was “inactive” each time. Also, the Potency entry in assay [13], in [8], in [9], in assay [17], in assay [14] and in assay [15] was “inactive” throughout.
In the case of `Oc1ccc2c(c1)CCC2`, the Potency result in assay [10], in assay [1], in assay [18], in assay [2], in assay [4] and in [5] was “inactive” in each case. Moreover, the Potency entry in [16], in assay [6], in assay [19], in [12], in assay [13] and in assay [8] was “inactive” in each case. Also, the Potency entry in [9], in assay [17], in [14] and in [15] was “inactive” in each case. The activity change, positive = activation in assay [7] is 7.55%.
In the case of `Cc1ccc(N=Nc2c(O)ccc3ccccc23)c(C)c1`, the Potency result in [10], in assay [3], in assay [5], in assay [16], in [6] and in assay [12] was “inactive” each time. The Potency result in assay [13], in assay [8], in [9], in assay [17] and in assay [15] was “inactive” in each case. Also, the Potency in [11] was 8.41 µM (active); in assay [4] it was 21.3 µM (active).
Regarding `Cc1c(Cl)c(=O)oc2cc(O)ccc12`, the Potency result in [10], in assay [3], in assay [4], in [6], in [12] and in assay [8] was “inactive” throughout. The Potency result in [9], in assay [17] and in assay [15] was “inactive” each time. Besides, the Potency in [13] was 43.6 µM (active); in [14] it was 49 µM (active).
In the case of `COc1c(Br)cc(Br)c(C)c1Br`, the Potency result in [1], in [3], in assay [4], in assay [16], in [6] and in assay [12] was “inactive” throughout. In addition, the Potency result in [13], in [8], in assay [9], in assay [14] and in [15] was “inactive” in each case.
For the compound `CCN(CC)c1ccc(N=Nc2ccccc2)cc1`, the Potency result in [10], in assay [3], in assay [12], in assay [8], in assay [9] and in assay [17] was “inactive” throughout. For the same compound, in assay [15], the Potency entry was “inactive”. Further, the Potency in assay [11] is 13.7 µM (active); in assay [13] it was 49 µM (active); in assay [14] it was 49 µM (active).
Turning to `Oc1ccc(Cl)cc1C1CCCC1`, the Potency result in assay [10], in assay [1], in [18], in [2], in assay [5] and in [19] was “inactive” each time. The Potency result in assay [12], in assay [8] and in [9] was “inactive” each time. Moreover, the Potency in [6] was 56.6 µM (active); in assay [17], 49 µM (active); in assay [14], 24.5 µM (active). In addition, the activity change, positive = activation in [7] was 6.21%.
As to `O=C1CCC(=O)N1`, the Potency entry in assay [1], in assay [18], in [3], in [4], in assay [5] and in assay [16] was “inactive” each time. For the same compound, the Potency result in [6], in assay [19], in assay [12], in assay [8], in assay [9] and in assay [17] was “inactive” throughout. In addition, the Potency entry in assay [15] is “inactive”. The activity change, positive = activation in assay [7] was 0.296%.
Regarding `CN(C)CCOc1ccc(/C(=C(/CCCl)c2ccccc2)c2ccccc2)cc1`, the Potency result in [11], in [3] and in [8] was “inactive” throughout. Moreover, the Potency in assay [1] was 57.2 µM (active); in assay [4], 40.9 µM (active); in [19] it was 51 µM (active); in assay [12] it was 40.9 µM (active); in assay [13] it was 36.4 µM (active); in assay [9], 40.9 µM (active). Moreover, the Potency in [17] is 45.8 µM (active); in assay [14] it was 36.4 µM (active); in [15] it was 36.4 µM (active). For the same compound, the activity change, positive = activation in [7] was -52.6%.
Take `CN1CCN(CCCN2c3ccccc3Sc3ccc(Cl)cc32)CC1`: the Potency result in [10], in assay [11], in [3], in [8] and in [15] was “inactive” throughout. The Potency in assay [4] and in [12] was 21.3 µM (active) each time.
